In PubChem BioAssay AID434927 (Sanford-Burnham Center for Chemical Genomics, 2010):
A number with no mark means an inactive call. Calls of active or inactive are those of the source.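 Rule for the calls: active = inhibition above about 23% in any of six single-dose repeats (limit read from the data); inactive = the rest.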

The compounds below were run against Intestinal-type alkaline phosphatase (Homo sapiens) (UniProt P09923) (assay: human IAP inhibitors, confirmation, biochemical, luminescence, single concentration, uHTS hits (AID 434927;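 note: plate controls were DMSO wells with enzyme for no effect and wells lacking enzyme for full effect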)). Settings: purified human IAP, CDP-Star luminescence, 30 min; at 8.3 µM; stronger effect = higher value.
Chain of Intestinal-type alkaline phosphatase (Homo sapiens) (P09923 whole entry, looked up): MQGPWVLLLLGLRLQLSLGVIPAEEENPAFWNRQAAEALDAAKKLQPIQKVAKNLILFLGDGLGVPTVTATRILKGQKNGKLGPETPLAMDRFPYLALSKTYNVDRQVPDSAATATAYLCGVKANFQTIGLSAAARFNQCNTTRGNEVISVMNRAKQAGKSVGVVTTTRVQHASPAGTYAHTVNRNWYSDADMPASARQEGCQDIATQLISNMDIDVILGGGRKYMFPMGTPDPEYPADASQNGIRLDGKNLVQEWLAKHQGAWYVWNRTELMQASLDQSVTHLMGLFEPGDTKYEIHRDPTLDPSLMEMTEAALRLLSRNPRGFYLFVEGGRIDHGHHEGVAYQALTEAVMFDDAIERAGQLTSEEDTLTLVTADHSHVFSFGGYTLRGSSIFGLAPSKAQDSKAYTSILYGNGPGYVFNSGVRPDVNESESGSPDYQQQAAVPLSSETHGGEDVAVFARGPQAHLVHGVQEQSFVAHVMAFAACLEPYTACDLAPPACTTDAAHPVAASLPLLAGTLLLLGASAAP

Structure (SMILES)	inhibition
CC(C)Oc1ccc(CCC(=O)NNC(=S)NCc2ccccc2)cc1	46.5% (active)
O=C(Cc1coc2ccc3ccccc3c12)NCc1ccccc1	59.4% (active)
O=C(O)c1ccccc1C(=O)Nc1cc(-c2ccccc2)[nH]n1	61.7% (active)
O=C(N/N=C/c1ccc2cccnc2c1)c1nc2ccccc2c(=O)[nH]1	-193%
O=C(/C=C/c1ccc(O)cc1)c1ccc(NC2=C(N3CCCCC3)C(=O)c3ccccc3C2=O)cc1	-0.00319%
COc1ccccc1C1CN(c2ccccc2)N=C1c1cccs1 (centres undefined)	-128%
CC(C)CC(=O)NC(=S)NNC(=O)c1ccc(NC(=O)C2CCCCC2)cc1	62.1% (active)
COc1cc(NC(=O)NCC2CCN(Cc3ccccc3Cl)CC2)cc(OC)c1OC	-142%
Cc1cc(Br)ccc1SCC(=O)OC/C(O)=C(\C#N)c1nc2ccccc2[nH]1	-67.4%
CC1=NN(c2nc3ccccc3[nH]2)C(=O)/C1=C/N(C)C	-57%
CCOC(=O)c1c(C)[nH]c(C(=O)N/N=C/c2cc([N+](=O)[O-])ccc2O)c1C	29.6% (active)
CC(C)CCNc1ncnc2c1nnn2Cc1ccccc1Cl	40.2% (active)
Cc1cc2cc3c(cc2nc1SCC(=O)Nc1nc(C)c(C)s1)OCO3	43.9% (active)
N#Cc1cc(Oc2ccccc2)c(-n2nnc3ccccc32)cc1C#N	40.7% (active)
Cc1c(C(=O)N/N=C/c2c(O)ccc3ccccc23)nnn1-c1nonc1N	-86.1%
c1ccc(Nc2ccnc(Nc3ccccc3)n2)cc1	-43.5%
O=C(NN1C(=O)/C(=C/c2ccc(O)c([N+](=O)[O-])c2)SC1=S)c1ccccc1Cl	38.9% (active)

Structure (SMILES)	inhibition
CN(Cc1ccccc1)C(=O)c1[nH]cnc1C(=O)Nc1nccs1	-141%
N#CCN1C(=S)N=C(Nc2cccc(Cl)c2)C12CCCCC2	-55.5%
C/C(=N/Nc1ccccc1[N+](=O)[O-])c1ccc([N+](=O)[O-])cc1	-233%
Cc1nc2c3ccccc3nc(NNC(=O)CCC(=O)N3CCCC(C)C3)n2n1 (centres undefined)	-41.6%
CC(=O)Nc1cccc(C(=O)NNC(=O)c2n[nH]c(=O)c3ccccc23)c1	-125%
Cc1cc(=O)[nH]c(-n2[nH]c3c(c2=O)CCCC3)n1	55.9% (active)
CC(=O)c1ccc(NC(=O)C2CCCN2S(=O)(=O)c2cccs2)cc1 (centres undefined)	-85.1%
CC(NS(=O)(=O)c1ccc(Br)cc1)C(=O)Nc1nc2ccccc2[nH]1 (centres undefined)	66.7% (active)
Cc1cc(C)cc(OCC(=O)NNC(=O)c2cc(C)[nH]n2)c1	-94.6%
COc1ccc(CN2CCC(n3nccc3NC(=O)CCCc3ccccc3)CC2)cc1C	-127%
Cc1cc2nc(C3CCN(Cc4nnnn4Cc4cccs4)CC3)[nH]c2cc1C	79.3% (active)
O=C(N/N=C/c1cccc([N+](=O)[O-])c1)c1nc2ccccc2c(=O)[nH]1	33.3% (active)
N#C/C(=C(\O)c1ccco1)c1ccccn1	55.3% (active)
Cc1ccc(-c2cc(C(=O)N/N=C/c3ccccc3O)n[nH]2)o1	39.3% (active)
COc1ccccc1C1=NN(C2=NN=C(N)Cc3ncnn32)C(O)(C(F)(F)F)C1 (centres undefined)	45.2% (active)
CCCCOc1cccc(C2/C(=C(\O)c3ccc4c(c3)OCCO4)C(=O)C(=O)N2CCN2CCOCC2)c1 (centres undefined)	-90.6%
Cc1ccc(NC(=O)c2ccncc2)cc1[N+](=O)[O-]	53.7% (active)
